Source: PubChem BioAssay (Tox21)
Unmarked numbers belong to inactive results. Records with an inconclusive call do not appear. Where a call stands in place of a potency, no number is given. Active and inactive are the calls of the source. Unless noted, calls follow the shape of the dose curve; as a rule, active = well fitted curve in the direction sought with a large enough effect in the repeat runs; inconclusive = weak or mixed curves; inactive = no such curve, though single readings can be large; an effect the other way counts as inactive or inconclusive.

What was measured:
[1] = qHTS assay for small molecule agonists of the p53 signaling pathway (AID 651631; calls by dose curve; also: nearly all actives have a fitted effect of over 15% in size)
Outline: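 Beta-lactamase reporter activity under p53 response elements was quantified in HCT-116 cells by FRET fluorescence, following 16 h incubation with test compounds at 37 °C and 2 h substrate development at room temperature.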

[2] = qHTS assay for small molecules that induce genotoxicity in human embryonic kidney cells expressing luciferase-tagged ATAD5 (AID 651632); also: nearly all actives have a fitted effect of over 15% in size
Outline: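 Test compounds were delivered by pin tool onto HEK293T reporter cells (2,000/well) expressing ATAD5 fused to luciferase. After 16 hr at 37C, 5% CO2, Amplite was added for 30 min at room temperature and luminescence was measured.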

[3] = qHTS assay for small molecule agonists of the p53 signaling pathway - cell viability (AID 651633; calls by dose curve;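 also: p53RE-bla HCT reporter cells with a stable beta-lactamase p53 reporter; series mostly up to about 83 µM; nearly all actives have a fitted effect of over 30% in size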)
Outline: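 p53RE-bla cells were treated with compound for 16 hours at 37 C. Cytotoxicity was then measured as CellTiter-Glo luminescence after 30 min at room temperature.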

[4] = qHTS assay for small molecules that induce genotoxicity in human embryonic kidney cells expressing luciferase-tagged ATAD5 - cell viability (AID 651634; calls by dose curve; also: nearly all actives have a fitted effect of over 25% in size)
Outline: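 Quantitative high-throughput format. HEK293T cells expressing ATAD5 fused to luciferase were plated at 2,000 cells/well and treated 15.5 hr with compound versus DMSO. Viability was determined by fluorescent live-cell protease substrate, 30 min at 37C.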

[5] = qHTS assay for small molecule disruptors of the mitochondrial membrane potential - cell viability (AID 720634; calls by dose curve;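 also: human HepG2 liver cancer cells; series mostly up to about 83 µM; nearly all actives have a fitted effect of over 20% in size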)
Outline: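 Same-well counter-screen: following the MMP dye addition, CellTiter-Glo was added to 1 hr compound-treated HepG2 cells and luminescence read after 30 min at room temperature.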

[6] = qHTS assay for small molecule disruptors of the mitochondrial membrane potential (AID 720635); also: potency is read from the fitted curve at half-maximal effect
Outline: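 HepG2 cells exposed to compound 1 hr at 37C, then Mito-MPS dye 30 min. Ratio read of aggregate (540/590 nm) versus monomer (490/535 nm) fluorescence.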

[7] = qHTS assay to test for compound auto fluorescence at 590 nm (red) in HepG2 cells (AID 720674)
Outline: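 Seeding: 2,000 HepG2 cells/well, MEM/10% FBS, overnight 37 C. Dosing: compound vs DMSO. Incubation: 1 hr, 37 C, 5% CO2. Read: fluorescence 540 ex/590 em, Rose Bengal sodium as red reference.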

[8] = qHTS assay to test for compound auto fluorescence at 535 nm (green) in HepG2 cells (AID 720675)
[9] = qHTS assay to test for compound auto fluorescence at 460 nm (blue) in HEK293 cells (AID 720678)
Outline: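 Triamterene serves as the blue fluorophore standard. Compound signal at 405/460 nm is read in HEK293 wells (2,000 cells, 10% dialyzed FBS) after overnight treatment at 37C.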

[10] = qHTS assay to test for compound auto fluorescence at 590 nm (red) in HEK293 cells (AID 720679)
Outline: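 We plated HEK293 cells in 10% dialyzed FBS medium, let them adhere for 4-5 hr, then added 23 nL compound. Overnight at 37C and 5% CO2 preceded fluorescence measurement at 540/590nm.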

[11] = qHTS assay to test for compound auto fluorescence at 535 nm (green) in HEK293 cells (AID 720680)
[12] = qHTS assay to test for compound auto fluorescence at 460 nm (blue) in HEK293 cell free culture (AID 720681)
Outline: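 Compounds were added to cell-free DMEM with 10% FBS and fluorescence read directly. The blue channel used 405 nm excitation and 460 nm emission, with triamterene as the reference fluorophore.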

[13] = qHTS assay to test for compound auto fluorescence at 535 nm (green) in HEK293 cell free culture (AID 720682)
Outline: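 Each library compound, or DMSO control, is added by pintool to medium alone, comprising DMEM and 10% FBS. Emission at 535 nm following 485 nm excitation is quantified against fluorescein.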

[14] = qHTS assay to test for compound auto fluorescence at 590 nm (red) in HEK293 cell free culture (AID 720683)
Outline: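 Cell-free wells of DMEM with 10% FBS received compound, and intrinsic fluorescence was read at excitation/emission 540/590 nm. Values expressed as equivalence to Rose Bengal sodium.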

[15] = qHTS assay to test for compound auto fluorescence at 590 nm (red) in HepG2 cell free culture (AID 720684)
Outline: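 Auto fluorescence equivalency versus Rose Bengal sodium, red channel Ex/Em 540/590 nm; compounds in cell-free MEM/10% FBS; DMSO vehicle control.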

[16] = qHTS assay to test for compound auto fluorescence at 460 nm (blue) in HepG2 cell free culture (AID 720685)
Outline: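 Cell-free plates of MEM plus 10% FBS received 23 nL compound or DMSO vehicle; blue-channel (405/460 nm) intensity scored against triamterene as reference fluorophore.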

[17] = qHTS assay to test for compound auto fluorescence at 535 nm (green) in HepG2 cell free culture (AID 720686)
[18] = qHTS assay to test for compound auto fluorescence at 460 nm (blue) in HepG2 cells (AID 720687)
Outline: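 HepG2 cells in MEM with 10% FBS, attached overnight at 37 C, were exposed to compound or DMSO for 1 hr at 37 C, 5% CO2. Blue fluorescence was read at 405/460 nm, with triamterene as reference fluorophore.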

[19] = target: Glucocorticoid receptor (Homo sapiens) (UniProt P04150); assay: qHTS assay to identify small molecule agonists of the glucocorticoid receptor (GR) signaling pathway (AID 720691; active = well fitted activation curve with a large enough effect in the signal ratio in the repeat runs, not every such curve was filed as active; the % refers to the signal ratio)
Glucocorticoid receptor (Homo sapiens), sequence (P04150 whole entry, looked up): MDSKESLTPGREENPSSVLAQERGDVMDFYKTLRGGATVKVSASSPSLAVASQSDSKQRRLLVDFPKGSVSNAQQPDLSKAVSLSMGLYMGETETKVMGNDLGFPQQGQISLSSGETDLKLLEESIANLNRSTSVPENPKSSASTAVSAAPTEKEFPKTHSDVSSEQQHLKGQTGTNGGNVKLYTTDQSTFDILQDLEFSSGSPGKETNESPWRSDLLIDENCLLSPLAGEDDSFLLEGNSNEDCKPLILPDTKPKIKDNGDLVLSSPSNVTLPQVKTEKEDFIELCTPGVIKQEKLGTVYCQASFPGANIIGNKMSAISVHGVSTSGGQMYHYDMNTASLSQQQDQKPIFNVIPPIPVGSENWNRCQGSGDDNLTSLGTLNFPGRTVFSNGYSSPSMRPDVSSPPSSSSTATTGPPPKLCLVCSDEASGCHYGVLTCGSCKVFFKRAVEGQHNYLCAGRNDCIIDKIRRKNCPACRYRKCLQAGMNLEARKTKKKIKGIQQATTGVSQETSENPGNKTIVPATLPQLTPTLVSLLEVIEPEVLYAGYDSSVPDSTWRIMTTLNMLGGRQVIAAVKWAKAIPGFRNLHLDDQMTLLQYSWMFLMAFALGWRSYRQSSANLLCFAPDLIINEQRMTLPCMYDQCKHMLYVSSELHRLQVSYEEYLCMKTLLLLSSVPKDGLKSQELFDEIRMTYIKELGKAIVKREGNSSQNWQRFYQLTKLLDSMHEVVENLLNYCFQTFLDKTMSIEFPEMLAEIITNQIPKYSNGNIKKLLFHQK
Outline: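 A HeLa cervical cancer line expressing GR and a glucocorticoid response element-driven beta-lactamase gene is treated with compounds for 18 h; LiveBLAzer B/G FRET substrate is then applied and fluorescence read.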

[20] = target: Glucocorticoid receptor (Homo sapiens) (UniProt P04150); assay: qHTS assay to identify small molecule antagonists of the glucocorticoid receptor (GR) signaling pathway (AID 720692; active = well fitted inhibition curve with a large enough effect in the signal ratio in the repeat runs, not every such curve was filed as active; the % refers to the signal ratio)
Outline: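 GRE-bla HeLa line, dex-stimulated (5 nM final). Compound exposure 18 h, 37 C. Beta-lactamase FRET read after 2 h RT substrate.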

CCCC(=O)CC
Potency [1]: inactive
Potency [2]: inactive
outcome [3]: inactive
outcome [4]: inactive
outcome [5]: inactive
Potency [6]: inactive
outcome [7]: inactive
outcome [8]: inactive
outcome [9]: inactive
outcome [10]: inactive
outcome [11]: inactive
outcome [12]: inactive
outcome [13]: inactive
outcome [14]: inactive
outcome [15]: inactive
outcome [16]: inactive
outcome [17]: inactive
outcome [18]: inactive

CCCCN(CCCC)CCCCCCN(CCCC)CCCC
Potency [1]: inactive
Potency [2]: inactive
outcome [3]: inactive
outcome [4]: inactive
outcome [5]: inactive
Potency [6]: inactive
outcome [7]: inactive
outcome [8]: inactive
outcome [9]: inactive
outcome [10]: inactive
outcome [11]: inactive
outcome [12]: inactive
outcome [13]: inactive
outcome [14]: inactive
outcome [15]: inactive
outcome [16]: inactive
outcome [17]: inactive
outcome [18]: inactive

CCCCCCCCC1CO1 (stereo not given)
Potency [1]: inactive
Potency [2]: inactive
outcome [3]: inactive
outcome [4]: inactive
outcome [5]: inactive
Potency [6]: inactive
outcome [7]: inactive
outcome [8]: inactive
outcome [9]: inactive
outcome [10]: inactive
outcome [11]: inactive
outcome [12]: inactive
outcome [13]: inactive
outcome [14]: inactive
outcome [15]: inactive
outcome [16]: inactive
outcome [17]: inactive
outcome [18]: inactive
Potency [19]: inactive
outcome [20]: inactive

O=C(OOC(=O)c1ccccc1)c1ccccc1
Potency [1]: inactive
Potency [2]: inactive
outcome [3]: inactive
outcome [4]: inactive
outcome [5]: inactive
Potency [6]: inactive
outcome [7]: inactive
outcome [8]: inactive
outcome [9]: inactive
outcome [10]: inactive
outcome [11]: inactive
outcome [12]: inactive
outcome [13]: inactive
outcome [14]: inactive
outcome [15]: inactive
outcome [16]: inactive
outcome [17]: inactive
outcome [18]: inactive
Potency [19]: inactive
outcome [20]: inactive

Cc1cccc(N)n1
Potency [1]: inactive
Potency [2]: inactive
outcome [3]: inactive
outcome [4]: inactive
outcome [5]: inactive
Potency [6]: inactive
outcome [7]: inactive
outcome [8]: inactive
outcome [9]: inactive
outcome [10]: inactive
outcome [11]: inactive
outcome [12]: inactive
outcome [13]: inactive
outcome [14]: inactive
outcome [15]: inactive
outcome [16]: inactive
outcome [17]: inactive
outcome [18]: inactive

COC(=O)c1c(C)cc(O)c(C)c1O
Potency [1]: inactive
Potency [2]: inactive
outcome [3]: inactive
outcome [4]: inactive
outcome [5]: inactive
Potency [6]: 12.2 µM (active)
outcome [7]: inactive
outcome [8]: inactive
outcome [9]: inactive
outcome [10]: inactive
outcome [11]: inactive
outcome [12]: inactive
outcome [13]: inactive
outcome [14]: inactive
outcome [15]: inactive
outcome [16]: inactive
outcome [17]: inactive
outcome [18]: inactive

COc1ccc(Cl)cc1C
Potency [1]: inactive
Potency [2]: inactive
outcome [3]: inactive
outcome [4]: inactive
outcome [5]: inactive
Potency [6]: inactive
outcome [7]: inactive
outcome [8]: inactive
outcome [9]: inactive
outcome [10]: inactive
outcome [11]: inactive
outcome [12]: inactive
outcome [13]: inactive
outcome [14]: inactive
outcome [15]: inactive
outcome [16]: inactive
outcome [17]: inactive
outcome [18]: inactive
Potency [19]: inactive
outcome [20]: inactive

Cc1nnc(C(=O)NC(C)(C)c2nc(C(=O)NCc3ccc(F)cc3)c(O)c(=O)n2C)o1
Potency [1]: inactive
Potency [2]: inactive
outcome [3]: inactive
outcome [4]: inactive
outcome [5]: inactive
Potency [6]: inactive
outcome [7]: inactive
outcome [8]: inactive
outcome [9]: inactive
outcome [10]: inactive
outcome [11]: inactive
outcome [12]: inactive
outcome [13]: inactive
outcome [14]: inactive
outcome [15]: inactive
outcome [16]: inactive
outcome [17]: inactive
outcome [18]: inactive
Potency [19]: inactive
outcome [20]: inactive

C=CCOC(=O)CCCCCCCC
Potency [1]: inactive
Potency [2]: inactive
outcome [3]: inactive
outcome [4]: inactive
outcome [5]: inactive
Potency [6]: inactive
outcome [7]: inactive
outcome [8]: inactive
outcome [9]: inactive
outcome [10]: inactive
outcome [11]: inactive
outcome [12]: inactive
outcome [13]: inactive
outcome [14]: inactive
outcome [15]: inactive
outcome [16]: inactive
outcome [17]: inactive
outcome [18]: inactive

Cc1nc2ccc(Cl)cc2[nH]1
Potency [1]: inactive
Potency [2]: inactive
outcome [3]: inactive
outcome [4]: inactive
outcome [5]: inactive
Potency [6]: inactive
outcome [7]: inactive
outcome [8]: inactive
outcome [9]: inactive
outcome [10]: inactive
outcome [11]: inactive
outcome [12]: inactive
outcome [13]: inactive
outcome [14]: inactive
outcome [15]: inactive
outcome [16]: inactive
outcome [17]: inactive
outcome [18]: inactive
Potency [19]: inactive
outcome [20]: inactive

COc1cnc(NS(=O)(=O)c2ccc(N)cc2)nc1
Potency [1]: inactive
Potency [2]: inactive
outcome [3]: inactive
outcome [4]: inactive
outcome [5]: inactive
Potency [6]: inactive
fluorescence, relative to Rose Bengal [7]: -0.0895% [at 18.6 µM]
fluorescence, % of fluorescein control [8]: -0.0734% [at 18.6 µM]
fluorescence, % of triamterene [9]: 0.0096% [at 18.6 µM]
fluorescence, % of fluorescent control [10]: 0.0444% [at 18.6 µM]
fluorescence, % of fluorescein [11]: -0.0702% [at 18.6 µM]
fluorescence, % of fluorescent control [12]: 0.0732% [at 18.6 µM]
activity change [13]: -0.0115% [at 18.6 µM]
fluorescence, % of fluorescent control [14]: -0.0163% [at 18.6 µM]
fluorescence, % of Rose Bengal [15]: 0.414% [at 18.6 µM]
fluorescence, % of fluorescent control [16]: 0.0024% [at 18.6 µM]
fluorescence, % of fluorescein control [17]: 0.0043% [at 18.6 µM]
fluorescence, % of fluorescent control [18]: 0.0082% [at 18.6 µM]
Potency [19]: inactive
outcome [20]: inactive

C[n+]1ccccc1/C=N/O
Potency [1]: inactive
Potency [2]: inactive
outcome [3]: inactive
outcome [4]: inactive
outcome [5]: inactive
Potency [6]: inactive
fluorescence, relative to Rose Bengal [7]: 0.247% [at 18.6 µM]
fluorescence, % of fluorescein control [8]: -0.126% [at 18.6 µM]
fluorescence, % of triamterene [9]: -0.0874% [at 18.6 µM]
fluorescence, % of fluorescent control [10]: -1.07% [at 18.6 µM]
fluorescence, % of fluorescein [11]: -0.0429% [at 18.6 µM]
fluorescence, % of fluorescent control [12]: 0.0506% [at 18.6 µM]
activity change [13]: -0.0149% [at 18.6 µM]
fluorescence, % of fluorescent control [14]: -0.29% [at 18.6 µM]
fluorescence, % of Rose Bengal [15]: -0.356% [at 18.6 µM]
fluorescence, % of fluorescent control [16]: -0.0014% [at 18.6 µM]
fluorescence, % of fluorescein control [17]: 0.0162% [at 18.6 µM]
fluorescence, % of fluorescent control [18]: 0.0546% [at 18.6 µM]
Potency [19]: inactive
outcome [20]: inactive

CCc1ccc(CC)cc1
Potency [1]: inactive
Potency [2]: inactive
outcome [3]: inactive
outcome [4]: inactive
outcome [5]: inactive
Potency [6]: inactive
outcome [7]: inactive
outcome [8]: inactive
outcome [9]: inactive
outcome [10]: inactive
outcome [11]: inactive
outcome [12]: inactive
outcome [13]: inactive
outcome [14]: inactive
outcome [15]: inactive
outcome [16]: inactive
outcome [17]: inactive
outcome [18]: inactive
Potency [19]: inactive
outcome [20]: inactive
